Values joined by “and” are separate entries in the source; they are usually repeats but may differ in a detail not shown here. Identical values can stand only once. Inconclusive results are not listed. Where a call stands in place of a potency, no number is given. Unmarked numbers belong to inactive results. Active and inactive are the calls of the source. Calls follow the shape of the dose curve; as a rule, active = well fitted inhibition curve with a large enough effect in the signal ratio in the repeat runs (not every such curve was filed as active); inconclusive = weak or mixed curves, or effect the other way; inactive = no such curve, though single readings can be large or run the other way; the % refers to the signal ratio. Starred links: 1 amine or outer side, 2 acyl side, 3 side chain; linkers in the order of their positions; H or OH if unused. Positions of bridges follow the written chain, without caps; N, C: chain ends. Non-standard residues stand in square brackets, D forms with d. Residues, ends and D or L forms follow the SMILES beside them. Chains are numbered I, II in the order given. Actinocin(9to1) = Cc1c2oc3c(C)ccc(C(=O)[*:1])c3nc-2c(C(=O)[*:2])c(N)c1=O; NMeV = CN[C@H](C(=O)O)C(C)C; Sar = CNCC(=O)O
Potency is read from the fitted curve at half-maximal effect.

Estrogen receptor beta (Homo sapiens), sequence (Q92731 whole entry, looked up): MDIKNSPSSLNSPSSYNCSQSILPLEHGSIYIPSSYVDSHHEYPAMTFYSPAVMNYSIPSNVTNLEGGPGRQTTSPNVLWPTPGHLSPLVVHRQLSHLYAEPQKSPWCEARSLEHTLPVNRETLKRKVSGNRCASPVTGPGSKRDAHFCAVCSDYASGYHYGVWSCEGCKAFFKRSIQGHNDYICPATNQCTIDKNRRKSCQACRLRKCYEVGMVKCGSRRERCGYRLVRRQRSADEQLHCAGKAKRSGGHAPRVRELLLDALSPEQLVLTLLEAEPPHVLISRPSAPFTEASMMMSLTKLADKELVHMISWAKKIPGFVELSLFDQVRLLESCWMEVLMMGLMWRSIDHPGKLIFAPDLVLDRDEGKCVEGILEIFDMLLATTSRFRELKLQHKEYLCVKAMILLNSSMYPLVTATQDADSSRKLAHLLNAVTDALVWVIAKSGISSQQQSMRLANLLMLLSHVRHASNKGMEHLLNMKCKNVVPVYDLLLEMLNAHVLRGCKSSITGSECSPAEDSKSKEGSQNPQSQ

In this test the target is Estrogen receptor beta (Homo sapiens) (UniProt Q92731). The test is described as follows: qHTS assay to identify small molecule antagonists of the estrogen receptor beta (ER-beta) signaling pathway (AID 1259378). To be noted: ER-beta-UAS-bla HEK293T, beta-lactamase FRET ratio, 16 h; series mostly up to 92.4 µM. The method, boiled down:
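ER-beta-UAS-bla HEK293T cells in 2% charcoal-stripped FBS medium treated with compound plus 1nM final 17-beta-estradiol for 16 hr at 37C. Beta-lactamase reporter read by FRET substrate fluorescence after 2 hours at room temperature.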
In the case of `COc1ccc(Cc2cnc(N)nc2N)cc1OC`, the Potency result is “inactive”.
Turning to `COC(=O)c1cccc(C(=O)OC)c1`, the Potency result is “inactive”.
In the case of `Cc1scc2c1N(C(=O)CN1CCN(C)CC1)c1ccccc1NC2=O`, the Potency result is “inactive”.
Same read-out and setting: the entry for `CC(C)(C)NCC(O)COc1ccccc1OCC1CCCO1` (stereo unspecified) is “inactive”; for `C=CC(=O)OCCCCCCOC(=O)C=C` it is 54.5 µM (active).
For the compound `CCN(CC)CCOc1ccc(/C(=C(\Cl)c2ccccc2)c2ccccc2)cc1`, the Potency is 0.266 µM (active).
Still for that read-out and setting: the entry for `C/C=C/c1ccc(OCC)c(O)c1` is “inactive”.
As for `CCCCCCCCCCCCCCCCCl`, the activity, negative = inhibition is 9.46% [at 19 µM].
For the compound `Nc1cc(Cl)c(-c2cc(Cl)c(N)cc2Cl)cc1Cl`, the Potency was 8.63 µM (active).
For `O=C(Cl)c1cccc(C(=O)Cl)c1`, the Potency result was “inactive”.
Still for that read-out and setting: the entry for `CN1C(=O)c2ccc([N+](=O)[O-])cc2C1=O` is “inactive”; for `CC(C)(C)c1ccccc1` it is “inactive”.
On to `Oc1c(Cl)cc(Cl)cc1Sc1cc(Cl)cc(Cl)c1O`, for which the Potency is 27.8 µM (active) and 7.7 µM (active).
With `Cc1c2oc3c(C)ccc(C(=O)N[C@@H]4C(=O)N[C@H](C(C)C)C(=O)N5CCC[C@H]5C(=O)N(C)CC(=O)N(C)[C@@H](C(C)C)C(=O)O[C@@H]4C)c3nc-2c(C(=O)N[C@@H]2C(=O)N[C@H](C(C)C)C(=O)N3CCC[C@H]3C(=O)N(C)CC(=O)N(C)[C@@H](C(C)C)C(=O)O[C@@H]2C)c(N)c1=O` (I: T[dV]P[Sar][NMeV] / II: T[dV]P[Sar][NMeV]; ester I:1-I:C, II:1-II:C; linker I:N-II:N via Actinocin(9to1)), the Potency was 0.0266 µM (active).
Turning to `O=C(O[C@@H]1Cc2c(O)cc(O)cc2O[C@@H]1c1cc(O)c(O)c(O)c1)c1cc(O)c(O)c(O)c1`, the Potency result was “inactive”.
Still for that read-out and setting: the result for `C=C(C)C(=O)O` reads “inactive”; that for `O=c1n(CC2CO2)c(=O)n(CC2CO2)c(=O)n1CC1CO1` (stereo unspecified), “inactive”.
The same measure, in the same setting: the entry for `c1ccc2n[nH]nc2c1` is “inactive”.
On to `CCCCCCC(O)CCCCCCCCCCC(=O)O` (stereo unspecified), for which the Potency entry is “inactive”.
Take `O=C1Nc2ccccc2C1(c1ccc(O)cc1)c1ccc(O)cc1`: the Potency is 27.3 µM (active) and 18.8 µM (active).
Same read-out and setting: the figure for `Oc1ccc(Cl)cc1Cc1cc(Cl)ccc1O` is 17.5 µM (active) and 19.3 µM (active) and 23.7 µM (active); for `N[C@@H]1CONC1=O` it is “inactive”; for `Cc1ccnc2c1NC(=O)c1cccnc1N2C1CC1` it is “inactive”.
With `COC(c1ccccc1)(c1ccccc1)[C@H](Oc1nc(C)cc(C)n1)C(=O)O`, the Potency result is “inactive”.
For the compound `CCOC(=O)C(C)C(C)=O` (stereo unspecified), the Potency result is “inactive”.
In the case of `CCC(=O)/C=C/C1C(C)=CCCC1(C)C` (stereo unspecified), the Potency entry is “inactive”.
On to `CC(C(O)c1ccc(O)cc1)N1CCC(Cc2ccccc2)CC1` (stereo unspecified), for which the Potency entry is “inactive”.
With `O=C(O)CCc1ccccc1`, the Potency result is “inactive”.
As for `CC1COC(=O)O1` (stereo unspecified), the Potency result was “inactive”.
On to `CCn1c2ccccc2c2cc(N)ccc21`, for which the Potency entry was “inactive”.
As for `CC(C)(C)c1cc(C(C)(C)C)c(O)c(C(C)(C)C)c1`, the Potency entry is “inactive”.
As for `CC(=O)OCC1=C(C(=O)O)N2C(=O)[C@@H](NC(=O)Cc3cccs3)[C@H]2SC1`, the Potency entry is “inactive”.
Turning to `Cc1cccc([N+](=O)[O-])c1C(=O)O`, the Potency entry is “inactive”.
As to `CCC(CO)(CO)COCC(CC)(CO)CO`, the Potency result was “inactive”.
As for `C[N+]1([O-])CCOCC1`, the Potency result is “inactive”.
For `Cc1cc(C(C)(C)C)c(O)c(C(C)(C)C)c1`, the Potency entry was “inactive”.
